Measurements reported in the supplement of paper PMC8728848.
Only a selection was taken, and the strongest signals are over-represented in it overall.

What was measured:
Assay in all cases: glycan array binding signal (z-score within array); higher = stronger binding
Details in all cases: glycan notation: IUPAC condensed, linker removed
[1] = target: Gal(b1-4)GlcNAc(b1-2)[Gal(b1-4)GlcNAc(b1-4)]Man(a1-3)[GlcNAc(b1-4)][Gal(b1-4)GlcNAc(b1-2)Man(a1-6)]Man(b1-4)GlcNAc(b1-4)GlcNAc
Method in brief: (§1)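 Negative Z-scores can be read as non-binding. The Z-score is calculated within each array and then averaged across arrays of one protein sequence at different concentrations or buffers and across linkers. Arrays, 3228 in all, were curated from the Consortium for Functional Glycomics database and kept only where the protein sequence was available.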

[2] = target: Gal(b1-4)GlcNAc(b1-2)[Gal(b1-4)GlcNAc(b1-6)]Man(a1-6)[Gal(b1-4)GlcNAc(b1-2)Man(a1-3)]Man(b1-4)GlcNAc(b1-4)[Fuc(a1-6)]GlcNAc
Method in brief: as §1

[3] = target: Gal(b1-4)GlcNAc(b1-2)[Gal(b1-4)GlcNAc(b1-6)]Man(a1-6)[GlcNAc(b1-4)][Gal(b1-4)GlcNAc(b1-2)[Gal(b1-4)GlcNAc(b1-4)]Man(a1-3)]Man(b1-4)GlcNAc(b1-4)[Fuc(a1-6)]GlcNAc
Method in brief: as §1

[4] = target: Gal(b1-4)GlcNAc(b1-3)Gal(b1-3)GalNAc
Method in brief: as §1

[5] = target: Gal(b1-4)GlcNAc(b1-3)Gal(b1-4)GlcNAc(b1-2)Man(a1-3)[Gal(b1-4)GlcNAc(b1-3)Gal(b1-4)GlcNAc(b1-2)Man(a1-6)]Man(b1-4)GlcNAc(b1-4)[Fuc(a1-6)]GlcNAc
Method in brief: as §1

[6] = target: Gal(b1-4)GlcNAc(b1-3)Gal(b1-4)GlcNAc(b1-2)[Gal(b1-4)GlcNAc(b1-3)Gal(b1-4)GlcNAc(b1-6)]Man(a1-6)[Gal(b1-4)GlcNAc(b1-3)Gal(b1-4)GlcNAc(b1-2)Man(a1-3)]Man(b1-4)GlcNAc(b1-4)[Fuc(a1-6)]GlcNAc
Method in brief: as §1

[7] = target: Gal(b1-4)GlcNAc(b1-3)Gal(b1-4)GlcNAc(b1-3)Gal(b1-4)GlcNAc(b1-3)Gal(b1-4)GlcNAc(b1-2)Man(a1-3)[Gal(b1-4)GlcNAc(b1-3)Gal(b1-4)GlcNAc(b1-3)Gal(b1-4)GlcNAc(b1-3)Gal(b1-4)GlcNAc(b1-2)Man(a1-6)]Man(b1-4)GlcNAc(b1-4)[Fuc(a1-6)]GlcNAc
Method in brief: as §1

[8] = target: Gal(b1-4)GlcNAc(b1-3)Gal(b1-4)GlcNAc(b1-3)Gal(b1-4)GlcNAc(b1-3)Gal(b1-4)GlcNAc(b1-2)[Gal(b1-4)GlcNAc(b1-3)Gal(b1-4)GlcNAc(b1-3)Gal(b1-4)GlcNAc(b1-3)Gal(b1-4)GlcNAc(b1-6)]Man(a1-6)[Gal(b1-4)GlcNAc(b1-3)Gal(b1-4)GlcNAc(b1-3)Gal(b1-4)GlcNAc(b1-3)Gal(b1-4)GlcNAc(b1-2)Man(a1-3)]Man(b1-4)GlcNAc(b1-4)[Fuc(a1-6)]GlcNAc
Method in brief: as §1

[9] = target: Gal3S(b1-3)GalNAc
Method in brief: as §1

[10] = target: Gal3S(b1-4)[Fuc(a1-3)]GlcNAc6S
Method in brief: as §1

[11] = target: Gal6P(b1-4)GlcNAc
Method in brief: as §1

[12] = target: GalNAc(a1-3)GalNAc
Method in brief: as §1

[13] = target: GalNAc(b1-4)GlcNAc
Method in brief: as §1

[14] = target: GalNAc(b1-4)GlcNAc(b1-2)Man(a1-3)[GalNAc(b1-4)GlcNAc(b1-2)Man(a1-6)]Man(b1-4)GlcNAc(b1-4)GlcNAc
Method in brief: as §1

[15] = target: GalNAc(b1-4)GlcNAc6S
Method in brief: as §1

[16] = target: GlcNAc(a1-4)Gal(b1-4)GlcNAc(b1-3)Gal(b1-4)[Fuc(a1-3)]GlcNAc(b1-3)Gal(b1-4)[Fuc(a1-3)]GlcNAc
Method in brief: as §1

[17] = target: GlcNAc(b1-3)Gal(b1-4)GlcNAc(b1-6)[GlcNAc(b1-3)]Gal(b1-4)GlcNAc
Method in brief: as §1

[18] = target: GlcNAc(b1-3)Man
Method in brief: as §1

[19] = target: Neu5Ac(a2-3)Gal(b1-3)GalNAc(b1-4)[Neu5Ac(a2-3)]Gal(b1-4)Glc
Method in brief: as §1

[20] = target: Neu5Ac(a2-3)Gal(b1-3)GlcNAc(b1-2)Man(a1-3)[Neu5Ac(a2-3)Gal(b1-3)GlcNAc(b1-2)Man(a1-6)]Man(b1-4)GlcNAc(b1-4)GlcNAc
Method in brief: as §1

[21] = target: Neu5Ac(a2-3)Gal(b1-4)GlcNAc(b1-3)Gal(b1-4)GlcNAc(b1-6)[Gal(b1-3)]GalNAc
Method in brief: as §1

[22] = target: Neu5Ac(a2-3)Gal(b1-4)[Fuc(a1-3)]GlcNAc(b1-3)Gal
Method in brief: as §1

[23] = target: Neu5Ac(a2-6)Gal(b1-4)GlcNAc(b1-3)Gal(b1-4)GlcNAc
Method in brief: as §1

[24] = target: Neu5Ac(a2-6)Gal(b1-4)GlcNAc(b1-3)Gal(b1-4)GlcNAc(b1-3)Gal(b1-4)GlcNAc(b1-2)Man(a1-3)[Neu5Ac(a2-6)Gal(b1-4)GlcNAc(b1-3)Gal(b1-4)GlcNAc(b1-3)Gal(b1-4)GlcNAc(b1-2)Man(a1-6)]GalNAc
Method in brief: as §1

[25] = target: Neu5Ac(a2-6)Gal(b1-4)GlcNAc(b1-3)GalNAc
Method in brief: as §1

[26] = target: Neu5Ac(a2-6)Gal(b1-4)GlcNAc(b1-6)GalNAc
Method in brief: as §1

[27] = target: Neu5Ac(a2-8)Neu5Ac(a2-3)[GalNAc(b1-4)]Gal(b1-4)Glc
Method in brief: as §1

[28] = target: Neu5Ac(a2-8)Neu5Ac(a2-8)Neu5Ac(a2-8)Neu5Ac(a2-3)[GalNAc(b1-4)]Gal(b1-4)Glc
Method in brief: as §1

[29] = target: Neu5Gc(a2-3)Gal(b1-3)[Fuc(a1-4)]GlcNAc
Method in brief: as §1

B1: SHCBP1-GST (Homo sapiens), Q8NEM2 (protein)
chain: MADGSLTGGGLEAAAMAPERMGWAVEQELASLEKGLFQDEDSCSDCSYRDKPGSSLQSFMPEGKTFFPEIFQTNQLLFYERFRAYQDYILADCKASEVQEFTAEFLEKVLEPSGWRAVWHTNVFKVLVEITDVDFAALKAVVRLAEPYLCDSQVSTFTMECMKELLDLKEHRLPLQELWVVFDDSGVFDQTALAIEHVRFFYQNIWRSWDEEEEDEYDYFVRCVEPRLRLHYDILEDRVPSGLIVDYHNLLSQCEESYRKFLNLRSSLSNCNSDSEQENISMVEGLKLYSEMEQLKQKLKLIENPLLRYVFGYQKNSNIQAKGVRSSGQKITHVVSSTMMAGLLRSLLTDRLCQEPGEEEREIQFHSDPLSAINACFEGDTVIVCPGHYVVHGTFSIADSIELEGYGLPDDIVIEKRGKGDTFVDCTGADIKISGIKFVQHDAVEGILIVHRGKTTLENCVLQCETTGVTVRTSAEFLMKNSDLYGAKGAGIEIYPGSQCTLSDNGIHHCKEGILIKDFLDEHYDIPKISMVNNIIHNNEGYGVVLVKPTIFSDLQENAEDGTEENKALKIQTSGEPDVAERVDLEELIECATGKMELCARTDPSEQVEGNCEIVNELIAASTQKGQIKKKRLSELGITQADDNLMSQEMFVGIVGNQFKWNGKGSFGTFLF
glycan array binding signal (z-score) [1]: 0.176 | glycan array binding signal (z-score) [2]: 5.01 | glycan array binding signal (z-score) [3]: -0.032 | glycan array binding signal (z-score) [4]: -0.645 | glycan array binding signal (z-score) [5]: 0.801 | glycan array binding signal (z-score) [6]: 2.1 | glycan array binding signal (z-score) [7]: 3.03 | glycan array binding signal (z-score) [8]: 0.056 | glycan array binding signal (z-score) [9]: -0.165 | glycan array binding signal (z-score) [10]: -0.428 | glycan array binding signal (z-score) [11]: -0.929 | glycan array binding signal (z-score) [12]: -0.406 | glycan array binding signal (z-score) [13]: -0.137 | glycan array binding signal (z-score) [14]: 2.96 | glycan array binding signal (z-score) [15]: -0.496 | glycan array binding signal (z-score) [16]: 2.67 | glycan array binding signal (z-score) [17]: -0.274 | glycan array binding signal (z-score) [18]: -0.054 | glycan array binding signal (z-score) [19]: 0.166 | glycan array binding signal (z-score) [20]: -0.428 | glycan array binding signal (z-score) [21]: -0.09 | glycan array binding signal (z-score) [22]: -0.924 | glycan array binding signal (z-score) [23]: -1.12 | glycan array binding signal (z-score) [24]: 2.65 | glycan array binding signal (z-score) [25]: 2.41 | glycan array binding signal (z-score) [26]: -0.322 | glycan array binding signal (z-score) [27]: -0.847 | glycan array binding signal (z-score) [28]: 0.231 | glycan array binding signal (z-score) [29]: 0.247
